Bioassay records deposited in PubChem by National Center for Advancing Translational Sciences (NCATS).
An excerpt weighted towards active compounds, which were near 7.7% of everything screened.
RE007 growth inh: less growth of the S. pombe RE007 Vpr strain; AID 651644; 360,000 compounds, 0.21% hits; Potency, µM (titrated, usually from 92.2 µM), actives largely listed as inhibitors; S. pombe RE007 Vpr strain, BacTiter-Glo ATP luminescence, 24 h; active = well fitted falling curve with a large enough effect; inconclusive = small, poorly fitted or top-dose-only effect; inactive = no such curve, though single readings can be large or run the other way; also: nearly all actives have a fitted effect of over 50% in size
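Fission yeast RE007 carrying one integrated HIV-1 vpr copy, seeded at OD 0.01 in PMG+AL medium with 23 nL pinned compound. Grown 24 h at 30 degrees; viability read by BacTiter-Glo luminescence after 5 min.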
Sm TGR block: inhibitors of Schistosoma mansoni thioredoxin glutathione reductase | AID 485364 | purified TGR, DTNB reduction, TNB absorbance 405 nm | Q962Y6 | Potency, µM (doses to about 114 µM), usual class: inhibitors | 360,000 compounds, 3% hits; also: nearly all actives have a fitted effect of over 60% in size
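TGR 20 nM + NADPH 100 uM (dispensed conc.), cpd preinc 15 min RT; start with NADPH (500 uM addition) then DTNB (15 mM addition). Kinetic TNB absorbance, 405 nm filter. Four-parameter Hill fit across titration.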
HCMV inh: inhibitors of human cytomegalovirus; HFF cells, HCMV-luciferase reporter, 72 h; hits give low values; activity change, negative = inhibition, % at 57.5 µM; 410,000 compounds, 4.5% hits; AID 1259415; in the data active = activity change below about -60%; inconclusive = no clear call, values can overlap the other calls; inactive = above about -39%
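HFF cells seeded 16 h at 37C, treated with compounds, infected with luciferase-reporter HCMV at MOI 1 PFU/cell; luciferase read at 72 h post infection, normalized to buffer-only and Salinomycin controls.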
Giardia FBPA inh: inhibitors of Giardia lamblia fructose-1,6-bisphosphate aldolase; A8B2U2; 290,000 compounds, 0.71% hits; AID 2451; Potency, µM (highest dose often 59.6 µM), actives largely listed as inhibitors; purified Giardia FBPA; also: nearly all actives have a fitted effect of over 55% in size
Target sequence (A8B2U2 whole entry, looked up): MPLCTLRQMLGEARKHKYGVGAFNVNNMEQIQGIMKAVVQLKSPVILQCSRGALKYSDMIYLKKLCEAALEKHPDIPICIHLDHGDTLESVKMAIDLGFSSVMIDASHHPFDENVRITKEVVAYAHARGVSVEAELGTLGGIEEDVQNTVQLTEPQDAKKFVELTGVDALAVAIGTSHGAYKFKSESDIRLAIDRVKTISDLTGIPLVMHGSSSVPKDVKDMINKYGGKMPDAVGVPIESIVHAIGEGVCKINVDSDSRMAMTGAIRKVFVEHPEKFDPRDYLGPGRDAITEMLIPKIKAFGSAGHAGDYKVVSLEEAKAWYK
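40 nM FBPA preincubated 10 min at RT with compound (up to 57.5 uM final), then substrate plus GAPDH/TPI/NAD/arsenate coupling and diaphorase/resazurin added. Fluorescence read after 20 min at RT, 525/598 nm.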
FMDV antiviral: foot and mouth disease virus antiviral activity | FMDV antiviral cell-based qHTS | Potency, µM (series often up to 57.9 µM), usual class: inhibitors | 410,000 compounds, 1.2% hits | AID 1159524; calls by dose curve; tested in HEK293T cells; also: read-out not given here; nearly all actives have a fitted effect of over 45% in size
Tb PYK inh: inhibitors of Trypanosoma brucei pyruvate kinase | Q57TT1 | 410,000 compounds, 0.12% hits | TbPYK enzyme, Kinase-Glo Plus ATP luminescence, 45 min | Potency, µM (titrated, usually from 76.8 µM), usual class: inhibitors; also: nearly all actives have a fitted effect of over 50% in size
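Glycolytic pyruvate kinase of T. brucei was incubated with substrate, test compound and 130 uM ADP for 45 minutes at room temperature. Luminescent Kinase-Glo Plus signal was measured after 10 minutes.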
A number is an active result; – = inactive; ? = inconclusive; · = no result shown; [ ] = dose if it differs, or a comment. Unless noted, calls follow the shape of the dose curve; as a rule, active = well fitted curve in the direction sought with a large enough effect; inconclusive = small, poorly fitted or top-dose-only effect, or another doubt; inactive = no such curve, though single readings can be large; an effect the other way counts as inactive or inconclusive.

SMILES	RE007 growth inh	Sm TGR block	HCMV inh	Giardia FBPA inh	FMDV antiviral	Tb PYK inh
O=S(=O)(NCC1CCCO1)c1ccc(-c2ccc(Cl)cc2)cc1 (stereo not given)	–	–	-60.4	–	–	–
COc1cccc(C(=O)Nc2ccc3nc(SCC(=O)N(C)c4ccccc4)sc3c2)c1	·	–	?	·	?	–
COc1ccc(C2C=C(c3ccccc3)Nc3nc(NC(=O)/C=C/c4ccccc4)nn32)cc1 (stereo not given)	·	–	–	·	–	–
O=C1c2ccccc2C(=O)N1CCC(c1ccc(F)cc1)c1ccco1 (stereo not given)	–	39.8µM	–	–	–	–
O=C(OCc1nnc(-c2ccccc2)o1)C1CC(=O)N(c2ccccc2)C1 (stereo not given)	–	–	–	–	–	–
O=C(c1ccco1)N1CCN(C(=O)c2cc3c(s2)-c2ccccc2OC3)CC1	–	25µM	–	–	–	–
Cc1coc2c1C(=O)C(=O)c1c-2ccc2c(C)cccc12	–	8.9µM	·	1.3µM	?	–
Cn1nnnc1SCCCNCc1cccc(OCc2ccccc2)c1	·	–	–	·	–	–
Cc1ccc(S(=O)(=O)c2c(C)nn(-c3ccccc3)c2OC(=O)c2ccc(Br)o2)cc1	–	–	–	?	–	–
Cc1ccccc1OCC(=O)Nc1ccc(C(=O)OCc2cc(=O)n3c(C)csc3n2)cc1	·	–	-86.7	·	–	–
O=C(O)c1cc(O)c2c(c1)[C@H]([C@H]1c3cc(C(=O)O)cc(O)c3C(=O)c3c(O[C@@H]4OC(CO)C(O)C(O)C4O)cccc31)c1cccc(O[C@@H]3OC(CO)C(O)C(O)C3O)c1C2=O (stereo not given in full)	·	·	·	18µM	·	–
COc1ccc(CNC(=O)CS(=O)Cc2nc(-c3ccc(C)cc3)oc2C)cc1 (stereo not given)	–	50µM	–	–	–	–
COc1cc(C)ccc1OCCCn1c(-c2ccc(Cl)cc2)nc2ccccc2c1=O	·	–	–	·	–	–
Oc1ccc(Cl)cc1Nc1nc(NCC2CCCO2)c2ccccc2n1 (stereo not given)	·	·	–	·	28µM	–
COc1ccc(NC(=O)c2c(NCc3ccc(OC)c(OC)c3OC)sc3c2CCC3)c(OC)c1	·	40µM	–	·	?	?
O=S(=O)(c1ccc(Cl)cc1)c1nc(-c2ccccc2Br)oc1N1CCOCC1	·	–	–	·	–	–
COc1ccccc1CNC(=O)C(=O)NCC(c1cccs1)S(=O)(=O)c1ccc(F)cc1 (stereo not given)	·	–	–	·	?	–
COCc1ccc(-c2ccc3c(c2)c(C#Cc2ccsc2)c(-c2cc(OC)cc(OC)c2)n3C)cc1	–	–	–	·	–	–
Cc1ccc(NC(=O)/C=C\C(=O)N(c2ccc(C(C)C)cc2)C(C(=O)NCc2ccco2)c2ccc(F)cc2)cc1 (stereo not given)	·	–	-81.8	·	–	–
O=C(NC(=O)c1cc([N+](=O)[O-])ccc1Cl)C1=C(N2CCCC2)COC1=O	–	·	–	·	20µM	–
O=C(OCN1C(=O)c2ccccc2C1=O)C1CCCCC1	–	–	–	–	–	–
COc1ccc(NC(=S)NCc2ccc(F)cc2)cc1	–	?	-64	–	–	–
CCCCC1CN(CCNC(=O)c2ccccn2)Cc2ccccc2O1 (stereo not given)	·	·	·	·	–	·
Cc1ccc(CN2C[C@H](Sc3ccccn3)C[C@H]2C(=O)Nc2ccc3sc(C)nc3c2)s1	·	·	·	·	–	·
CN(C)C(CNC(=O)c1ccc(S(=O)(=O)Nc2ccccc2F)cc1)c1ccccc1 (stereo not given)	–	–	–	·	–	–
SMILES	RE007 growth inh	Sm TGR block	HCMV inh	Giardia FBPA inh	FMDV antiviral	Tb PYK inh
Cc1ccc(NC(C)C(=O)N/N=C/c2ccc([N+](=O)[O-])s2)cc1 (stereo not given)	–	–	-70.0	–	–	–
O=C(N/N=C/C=C/c1ccc([N+](=O)[O-])cc1)C1COc2ccccc2O1 (stereo not given)	?	–	–	–	–	–
Cc1ccc(-n2nnc(-c3nsc(NC(=O)c4ccccc4)n3)c2C)cc1	·	–	–	·	–	–
CCCCNC(=S)N(C)/N=C/c1ccccc1F	–	–	–	–	–	–
CCc1ccc(C2N=C(N)Nc3nc4ccccc4n32)cc1 (stereo not given)	·	–	-67	·	–	–
CC(C)c1ccc(CN2C(=O)C(n3cccc3)c3ccccc32)cc1 (stereo not given)	·	·	–	·	·	·
CN(C)c1ncnc2c1ccn2C1OC(CO)C(O)C1O (stereo not given)	–	·	-98	·	–	–
O=C(COC(=O)c1ccc2ccccc2n1)Nc1cccc(S(=O)(=O)NC2=NCCCCC2)c1	–	–	–	–	–	–
CCCCNC(=O)N[C@H]1CC[C@@]23CCCN2C(=O)CCC[C@H]3[C@H]1C	·	·	–	·	·	·
Cc1ccc(S(=O)(=O)Nc2ccc3nc(C)sc3c2)cc1	–	–	·	–	–	–
O=C(NCCC1=CCCCC1)c1coc(=O)c(Br)c1	–	–	-103	–	–	–
Cc1ccc(N(CC(=O)N2CCN(c3cccc(Cl)c3)CC2)S(=O)(=O)c2c(C)noc2C)cc1	·	–	–	·	–	–
CC(C)C[C@H](NC(=O)[C@@H]1CCC(=O)N1)C(=O)N[C@@H](Cc1ccc(O)cc1)C(=O)N[C@@H](CCC(=O)O)C(=O)N[C@@H](CC(N)=O)C(=O)N[C@@H](CCCCN)C(=O)N1CCC[C@H]1C(=O)N[C@@H](CCCN=C(N)N)C(=O)N[C@@H](CCCN=C(N)N)C(=O)N1CCC[C@H]1C(=O)N[C@@H](Cc1ccc(O)cc1)C(=O)O	·	·	·	–	·	·
O=C(NCc1ccco1)c1cc2c(s1)CSC2	–	18µM	·	–	–	–
NS(=O)(=O)c1ccc(NC(=S)NC(=O)c2ccc3c(c2)OCO3)cc1	–	–	–	?	–	–
Cn1cc(O)nc1NC(=O)Nc1cccc(Cl)c1	·	·	·	·	·	–
Cc1nc(S(=O)(=O)Cc2ccc(Cl)cc2)nc2c1CCC2	–	·	?	–	–	–
Cc1ccc(OCC(=O)NNC(=O)C2CCN(c3ncnc4sc(C)c(C)c34)CC2)cc1	–	–	–	·	?	–
O=C(O)c1ccccc1NC(=O)c1ccccc1Nc1ccccc1	?	–	-69.8	–	–	–
C[C@@]12CCC(=O)C=C1CC[C@H]1[C@H]3CC[C@](O)(C(=O)CO)[C@]3(C)CC(=O)[C@@H]12	·	·	·	–	·	·
CN1C(=O)Cc2cc(S(=O)(=O)CCC(=O)N3CCN(c4ccccc4F)CC3)ccc21	·	–	–	·	–	–
CCCCSCCCNC(=O)c1cn(CC)c2ccc(S(=O)(=O)N(C)C3CCCCC3)cc2c1=O	·	–	–	·	–	–
CCCC[C@@H](CNC)NC[C@H](Cc1ccc(O)cc1)NCCc1ccc(OCC)cc1	–	–	-84.9	–	–	–
CCCCc1ccc(NC(=S)NCc2cccs2)cc1	–[3.69 µM]	–	-80	–	–	·
CSc1cccc(NS(=O)(=O)c2ccc3[nH]cc(C(=O)N4CCCCCC4)c(=O)c3c2)c1	·	–	–	·	–	–
COc1cc2c(CCNC(C)=O)c[nH]c2cc1Cl	–[18.4 µM]	–	-92	–	–	–
CC1(C)CCC[C@]2(C)C3CC(=O)O[C@@]3(C)CC[C@H]12 (stereo not given in full)	·	·	·	–	·	·
Nc1nonc1C(=O)NCCNCc1cc(Br)ccc1OCc1ccccc1F	–	–	-62	–	?	–
